Molecules are shown by their SMILES. Values without a mark were called inactive. How the calls were made is not given here.

The assay deals with Pantothenate synthetase (Mycobacterium tuberculosis (strain ATCC 25618 / H37Rv)) (UniProt P9WIL5). Nature of the assay: Coupled enzyme confirmation of inhibitors against recombinant Mtb PanC (AID 375).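 Further: 0% = full reaction with vehicle and 100% = no enzyme background.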 Particulars: coupled enzyme assay; at 10 µM, stronger effect = higher value.
Sequence of Pantothenate synthetase (Mycobacterium tuberculosis (strain ATCC 25618 / H37Rv)) (P9WIL5 whole entry, looked up): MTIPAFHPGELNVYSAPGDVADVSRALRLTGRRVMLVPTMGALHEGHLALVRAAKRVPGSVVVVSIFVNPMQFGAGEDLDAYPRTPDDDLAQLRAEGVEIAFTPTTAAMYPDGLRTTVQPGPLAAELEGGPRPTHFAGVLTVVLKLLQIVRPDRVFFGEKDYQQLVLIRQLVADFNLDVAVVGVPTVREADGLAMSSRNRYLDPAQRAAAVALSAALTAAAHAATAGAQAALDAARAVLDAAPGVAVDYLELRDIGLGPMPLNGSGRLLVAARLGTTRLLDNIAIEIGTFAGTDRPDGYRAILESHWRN
On to `COc1ccc(-n2c(Cc3cccn3C)nnc2SCC(=O)Nc2cccc(OC)c2)cc1`, for which the inhibition is 2%. The same measure for `COc1ccccc1-c1nnc(NC(=O)c2ccc(S(=O)(=O)N(C)Cc3ccccc3)cc2)o1`: 0%. The result for `COc1ccc(Br)cc1C1N2CC3(C)CN1CC(C)(C2)C3=O` (stereo not given) reads 0%; that for `Cc1ccccc1-n1c(=O)c2ccccc2n2nnnc12`, 0%; that for `CCOC(=O)c1nn(-c2sc(C(=O)OC)c(C)c2C(=O)OC)cc1O`, 18%. The result for `COc1ccc(CCNC(=O)C2CCN(C(=O)N(C)C)CC2)cc1OC` reads 0%; that for `COC(=O)c1sc(NC(=O)COc2ccccc2OC)nc1C`, 0%; that for `Cc1cc(Nc2ccccc2)n(-c2ccccc2)n1`, 3%.

In the case of `Cc1c(C(=O)NCc2ccccn2)sc2nc(-c3ccc(F)cc3)cn12`, the inhibition is 0%. In the case of `CSc1cccc(NC(=O)CN(C)S(=O)(=O)c2ccccc2)c1`, the inhibition is 0%. The same measure for `CCOC(=O)CSc1nc2ccccc2c(=O)n1CCN1CCOCC1`: 0%; for `O=C1CC(N2CCN(C3CCc4ccccc4C3)CC2)C(=O)N1c1ccccc1` (stereo not given): 0%; for `O=C(CSc1nc(-c2ccccc2)cs1)NCc1ccco1`: 0%. The result for `CC(=O)Nc1ccc(Cl)c(C(N)=O)c1` reads 2%; that for `Cc1ccc(Nc2nc(CSc3nnnn3C)cs2)cc1`, 0%. As for `Cc1nnc(SCc2cc(=O)[nH]c(N3CCCCC3)n2)s1`, the inhibition was 1%. The result for `CC(C)(C)c1ccc2c(c1)OCC(C(=O)O)O2` (stereo not given) reads 4%; that for `CC(OC(=O)c1cccc(NS(C)(=O)=O)c1)C(=O)Nc1ccc(N2CCOCC2)cc1` (stereo not given), 0%. The result for `O=C1CCCC2=C1C1(CCCC1)N=C(Nc1nc3ccccc3s1)N2` reads 10%; that for `O=C(CSc1nnc(-c2cccnc2)o1)OC1CCCCC1`, 0%. The same measure for `CCCCN(C)C(=O)c1cn(C)c2ccc(S(=O)(=O)N(C)C)cc2c1=O`: 0%. Turning to `O=C(CN1C(=O)CC(c2ccco2)Sc2ccccc21)Nc1ccccc1F` (stereo not given), the inhibition was 0%. The result for `CCOc1ccc(NC(=O)C(C)Sc2nnc(C)n2C)cc1` (stereo not given) reads 0%; that for `N#Cc1cnc(SCC(=O)c2ccccc2)nc1N`, 2%; that for `CCOC(=O)c1cnc(-n2nc(C)cc2C)nc1NC(C)c1ccccc1` (stereo not given), 0%. The result for `Cn1c(=O)n(CC(=O)OCc2ccccc2)c(=O)c2c1nc1n2CCCN1C1CCCCC1` reads 0%; that for `CC(CN1CCOCC1)(NS(=O)(=O)c1ccccc1)c1ccccc1` (stereo not given), 1%; that for `O=C(c1ccccc1)c1ccc(N2CCNCC2)cc1`, 3%. On to `CC(C)NC(=O)CSc1nnc(-c2ccc(C(C)(C)C)cc2)n1C`, for which the inhibition was 1%. In the case of `O=C(NC1CCCCC1NC(=O)c1ccco1)c1ccco1` (stereo not given), the inhibition was 0%.

Take `COc1cc(OC)c(NC(=O)c2ccco2)cc1Cl`: the inhibition is 0%. Take `COc1ccc(C(=O)NCc2nnc(SC)n2C2CCCCC2)cc1`: the inhibition was 2%. The result for `COc1ccccc1NC(=O)N(Cc1ccccc1)c1ccccn1` reads 6%. The result for `C=CCSc1nnc(-c2cccnc2)o1` reads 0%. The result for `CC(C)Sc1nc(N2CCCC2)c2c(c1C#N)CC(C)(C)OC2` reads 0%; that for `COc1ccccc1CC(=O)NCc1ccc2c(c1)OCO2`, 0%. Turning to `CC1Oc2ccccc2N(Cc2ccccc2Cl)C1=O` (stereo not given), the inhibition was 9%.

Turning to `Cc1ccc(S(=O)(=O)N2CCN(S(C)(=O)=O)C2c2ccccc2)cc1` (stereo not given), the inhibition is 0%.

Take `Cc1cc(Cl)ccc1OCCCC(=O)NO`: the inhibition is 0%. The same measure for `CCc1nc(N[C@@H](Cc2c[nH]c3ccccc23)C(=O)O)c2oc3ccccc3c2n1`: 13%.

Usually inhibition stands for how much of the control response was suppressed.

The record behind these values is PubChem BioAssay.
